Compound activity deposited in PubChem BioAssay by National Center for Advancing Translational Sciences (NCATS).
Compounds with a hit are over-represented: about 5% of the library has one in this group of screens.
Tb PYK inh: T. brucei pyruvate kinase inhibition | Q57TT1 | TbPYK enzyme, Kinase-Glo Plus ATP luminescence, 45 min | Potency, µM (top dose mostly 76.8 µM), for inactives: at the top dose activity, negative = inhibition, hits mostly inhibitors | actives 0.12% (n = 410,000) | AID 624173; further: potency means the concentration at half of the fitted maximal effect; nearly all actives have a fitted effect of over 50% in size
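Glycolytic pyruvate kinase of T. brucei was incubated with substrate, test compound and 130 uM ADP for 45 minutes at room temperature. Luminescent Kinase-Glo Plus signal was measured after 10 minutes.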
Vaccinia mCherry: inhibitors of vaccinia virus infection (mCherry reporter signal) | actives 0.63% (n = 310,000) | AID 720579 | Potency, µM (series often up to 36.5 µM), inactives show at the top dose activity change, negative = inhibition, actives largely listed as inhibitors | Vaccinia virus mCherry reporter infection, fluorescence; calls by dose curve; tested in A549 cells; further: potency means the concentration at half of the fitted maximal effect; nearly all actives have a fitted effect of over 35% in size
LmPK inhibitor: inhibitors of Leishmania mexicana pyruvate kinase | AID 1721 | purified LmPK, Kinase-Glo ATP luminescence, 1 h | actives 0.37% (n = 290,000) | Potency, µM (series often up to 57.5 µM), for the others: top-dose activity change, negative = inhibition, most hits filed as inhibitors; further: potency means the concentration at half of the fitted maximal effect
Target sequence (Q27686 whole entry, looked up): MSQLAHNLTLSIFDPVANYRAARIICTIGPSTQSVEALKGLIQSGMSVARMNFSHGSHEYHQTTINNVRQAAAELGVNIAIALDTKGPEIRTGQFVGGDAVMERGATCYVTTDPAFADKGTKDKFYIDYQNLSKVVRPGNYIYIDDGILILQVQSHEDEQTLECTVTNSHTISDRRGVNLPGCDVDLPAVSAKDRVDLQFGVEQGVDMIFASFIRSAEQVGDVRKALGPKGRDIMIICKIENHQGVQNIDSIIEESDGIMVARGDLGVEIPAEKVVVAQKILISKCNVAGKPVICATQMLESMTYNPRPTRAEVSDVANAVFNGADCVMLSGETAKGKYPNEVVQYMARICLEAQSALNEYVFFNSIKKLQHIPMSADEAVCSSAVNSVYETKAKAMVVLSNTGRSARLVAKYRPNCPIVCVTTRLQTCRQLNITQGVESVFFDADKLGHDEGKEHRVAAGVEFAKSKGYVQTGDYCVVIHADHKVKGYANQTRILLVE
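0.1 nM LmPK, 0.5 mM PEP, 0.1 mM ADP; 50 mM imidazole pH 7.2, 7 mM MgCl2, 50 mM KCl; 1 h RT. Kinase-Glo luminescence readout, normalized to no-enzyme (full inhibition) and uninhibited wells.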
Vaccinia Venus: vaccinia inhibition (Venus reporter); Vaccinia virus Venus reporter expression, fluorescence; Potency, µM (titrated, usually from 36.5 µM), inactives show at the highest dose activity change, negative = inhibition, most hits filed as inhibitors; actives 0.46% (n = 330,000); AID 720580; calls by dose curve; tested in A549 cells; further: potency means the concentration at half of the fitted maximal effect; nearly all actives have a fitted effect of over 30% in size
HCMV antiviral: blocks human cytomegalovirus replication; AID 1259415; activity change, negative = inhibition, % at 57.5 µM; actives 4.5% (n = 410,000); HFF cells, HCMV-luciferase reporter, 72 h; active compounds read low; in the data active means activity change below about -60%; inconclusive means no clear call, values can overlap the other calls; inactive means above about -39%
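HFF cells seeded 16 h at 37C, treated with compounds, infected with luciferase-reporter HCMV at MOI 1 PFU/cell; luciferase read at 72 h post infection, normalized to buffer-only and Salinomycin controls.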
* = called active by the depositor; i = inactive; ? = inconclusive; · = not tested or not shown; + = active, no number; ! = a repeat was not active; [ ] = dose if it differs, or a comment. Unless noted, the call rests on the fitted dose curve; in most records, active means well fitted curve in the direction sought with a large enough effect; inconclusive means small, poorly fitted or top-dose-only effect, or another doubt; inactive means no such curve, though single readings can be large; an effect the other way counts as inactive or inconclusive. On the % scale 0 is the no-effect control and ±100 the full control effect.

SMILES	Tb PYK inh	Vaccinia mCherry	LmPK inhibitor	Vaccinia Venus	HCMV antiviral
Nc1ccc(N=Nc2ccccc2)c2cccnc12	-11%	·	1%	·	389
COc1cccc(C(=O)C2CCCN(Cc3cccn3-c3ccccn3)C2)c1 (stereo unspecified)	2%	-3%	10%	-19%	-63*
COC(=O)c1sccc1NC(=O)CC1C(=O)NCCN1C(=O)Nc1ccc(OCc2ccccc2)cc1 (stereo unspecified)	2%	·	1%	·	89
C/C(=N/NC(=O)c1sc(NS(=O)(=O)c2ccccc2)nc1C)c1sc(N)nc1C	4%	-18%	2%	-4%	-16
COc1cc(/C=N/N2CCN(Cc3ccc(C)cc3)CC2)cc(OC)c1O	14µM*	·	-3%	·	?
O=S1(=O)CCOC[C@H](Cc2ccccc2)N1Cc1cccc(C(F)(F)F)c1	-5%	-5%	·	-27%	-12
COc1ccc(C2c3ccc4ccccc4c3Oc3ncn(CCCN(C)C)c(=N)c32)cc1 (stereo unspecified)	-19%	?	-7%	?	-64*
CC(CNCCCn1ccc(NC(=O)OCc2ccccc2)nc1=O)c1ccccc1 (stereo unspecified)	1%	i	·	-23%	-13
Cc1ccc(NC(=O)NCC2CCN(Cc3cccc(Cl)c3)CC2)cc1Cl	2%	?	3%	-23%	-92*!
CCCCC(CC)CNC(=O)CN(C)S(=O)(=O)c1cccc2nsnc12 (stereo unspecified)	5%	·	2%	·	-25
Cc1ccc(-c2onc(C)c2C)cc1S(=O)(=O)Nc1ccc(Cl)cn1	0%	i	·	-10%	103
Fc1ccc(-c2cn3cc(Cc4ccccc4)sc3n2)cc1	-12%	-4%[7.34 µM]	·	1%[7.34 µM]	-66*
Cn1c(SCc2ccccc2F)nc2ccccc2c1=O	6%	-11%	·	-2%	?
O=C(/C=C/c1ccc(-c2cccc([N+](=O)[O-])c2)o1)N1CCOCC1	-12%	-10%	0%	0%	-61*
CCOC(=O)[C@]12CCCC=C1N(Cc1ccco1)C(=O)[C@H](CC(=O)NCc1ccccc1)C2	-1%	-10%	·	-5%	-11
Cc1ccc(Cl)cc1N(CC(=O)NC1CCCC1)C(=O)c1csnn1	-10%	-12%	4%	-1%	-15
CCc1cccc(CC)c1NC(=S)NCCc1c(C)[nH]c2ccccc12	-1%	10µM*	5%	?	-71*
COCC(C)N=C1NN=C(c2cc(C)n(Cc3ccccc3Cl)c2C)CS1 (stereo unspecified)	-21%	·	-3%	·	-79*
CC(C)(C)c1ccc(OCCNC(=S)NC(=O)c2cccnc2)cc1	1%	1%	2%	-10%	-11
CCCS(=O)(=O)c1ncc(Cl)c(C(=O)Nc2ccc(S(=O)(=O)Nc3ncccn3)cc2)n1	-13%	·	2%	·	-20
CC(=O)c1cc2c(cc1NC(=O)CSc1nnc(C)s1)OCO2	-9%	·	-1%	-16%	21
C[C@H](c1ccccc1)N1C[C@@H](COCc2ccccc2)Oc2cc(N3CC[C@H](N(C)C)C3)ccc2S1(=O)=O	-7%	-17%	·	-18%	-3
CCN(CC)S(=O)(=O)c1ccc2c(c1)c(=O)c(C(=O)NCc1ccccc1Cl)cn2C	5%	-15%	·	-15%	-65*
O=C(Nc1ccc(Cl)cc1)Nc1csc([N+](=O)[O-])c1	3%	?	-4%	?	-103*
CCN(CC)CCn1c2ccccc2c2cnc(N)c(C#N)c21	-11%	?	-4%	?	-98*
SMILES	Tb PYK inh	Vaccinia mCherry	LmPK inhibitor	Vaccinia Venus	HCMV antiviral
Cc1nc2c(cnn2-c2ccccc2Cl)c(=O)n1-c1ccc(C(C)C)cc1	3%	-16%	4%	0%	-60*!
C/C(=N\N1C(=O)c2ccccc2NC1c1ccco1)c1ccccc1O (stereo unspecified)	-3%	·	0%	·	-78*
O=C(CCl)Nc1ccc(N2CCCCCC2)cc1	-9%	?	-2%	-16%	-36
O=C(N/N=C/c1ccc[nH]1)c1ccc(COc2cccc3cccnc23)cc1	-4%	1.6µM*	4%	?	-97*
COc1ccc(C2NC(=S)N(c3ccccc3)C(C)=C2C(=O)Nc2ccccc2)cc1 (stereo unspecified)	1%	-13%	0%	-5%	40
Cc1cccc(NC(=O)Cn2cc(C(=O)C3CCCCC3)c3ccccc32)c1C	-4%	-22%[7.34 µM]	·	-18%[7.34 µM]	-93*
Cc1ccc(Cn2c(NCCc3ccccc3)nc3c2c(=O)n(C)c(=O)n3C)cc1	-2%	?	1%	?	-69*
COc1ccc(CNC(=O)C/C(C)=N/NC(=O)c2cnccn2)cc1	2%	-8%	2%	-7%	?
COc1ccc(Cl)cc1C(=O)N1CCN(Cc2ccc3c(c2)OCO3)CC1	-2%	·	1%	·	9
Nn1c(-c2ccc(F)cc2)nc2ccccc2c1=O	-4%	·	6%	·	-23
NNC(=O)c1[nH]c2ccc([N+](=O)[O-])cc2c1-c1ccccc1	-3%	-22%	-2%	-18%	-89*
O=C(OCCN1CCN(c2ncc(C(F)(F)F)cc2Cl)CC1)c1ccc(Cl)cc1	5%	-9%	0%	0%	-9
COc1ccc(NC(=O)CCS(=O)(=O)c2nc(-c3ccc4c(c3)OCO4)cc(C(F)(F)F)n2)cc1OC	0%	-8%	·	0%	10
Nc1nonc1-n1nnc(C(=O)N/N=C/c2ccncc2)c1-c1ccccc1	-12%	-6%	-2%	-4%	-14
O=C(Nc1ccccc1F)Nc1ccccc1N1CCCCC1	0%	?	0%	?	-83*
NC(=O)c1nsc(C(=O)N(Cc2cccnc2)C(C(=O)NCc2ccccc2)c2ccc(O)cc2)c1N (stereo unspecified)	-16%	-19%	1%	-12%	24
CCCCC(=O)Nc1ccc(C(=O)OC2CCCCC2)cc1	4%	·	2%	-27%	-96*
CC(=O)CC(=O)O[C@@H]1C=C[C@H](NC(=O)OC(C)(C)C)C1	·	·	·	·	16
COc1ccc(-c2csc(C(O)c3ccc(OC)cc3)n2)cc1 (stereo unspecified)	-6%	-24%	·	-19%	-72*
COc1ccc(CCNC(=O)C(=O)c2cn(CC(=O)N3CCCC3)c3ccccc23)cc1OC	0%	-5%	·	-18%	-2
CCCCN(C(=O)C1CC(=O)N(Cc2ccc(C)cc2)C1)c1c(N)n(CCCC)c(=O)[nH]c1=O (stereo unspecified)	8%	i	·	-1%	-38
COc1ccc(S(=O)(=O)n2cccc2)c(OC)c1	-1%	-14%	-2%	-14%	-15
CC(C)(C)C(=O)Nc1sc(-c2ccccc2)cc1C(=O)O	0%	?	-2%	8%	-64*
NC(c1csc(NC(=O)Nc2cccc(Cl)c2)n1)c1ccccc1Cl (stereo unspecified)	-3%	13%	·	-15%	-76*
O=C(CCS(=O)(=O)c1ccc(Br)cc1)N1CCN(c2ccc(Cl)cc2)CC1	-2%	·	8%	·	-79*
CCCCCC(=O)Nc1cccc(C2=NOC3(C2)C[C@@H](C(N)=O)N(C(=O)CC(c2ccccc2)c2ccccc2)C3)c1 (stereo partly specified)	-1%	-37%	-4%	13µM*	121
CC(=O)N1CCc2cc(S(=O)(=O)N3CCOCC3)ccc21	4%	-12%	6%	-15%	-7
